The values that follow come from ChEMBL document CHEMBL3988442, “University of Dundee, Small-Polar-MMV Screening Library” (2021).

Parameters in all cases: scale not given: direction of the effect not stated beside the values
The target in experiment [1] is Protein translocase subunit SecA (Escherichia coli (strain K12)) (UniProt P10408). The experiment in a line: Assay to Identify E. coli SecA ATPase Inhibitors. It counts as functional. The note with it: 30 µM.
Experiment [2] deals with T1, Ubiquitin-activating enzyme e1, putative (Leishmania donovani (strain BPK282A1)) (UniProt E9BSI1).
T1 sequence (whole entry): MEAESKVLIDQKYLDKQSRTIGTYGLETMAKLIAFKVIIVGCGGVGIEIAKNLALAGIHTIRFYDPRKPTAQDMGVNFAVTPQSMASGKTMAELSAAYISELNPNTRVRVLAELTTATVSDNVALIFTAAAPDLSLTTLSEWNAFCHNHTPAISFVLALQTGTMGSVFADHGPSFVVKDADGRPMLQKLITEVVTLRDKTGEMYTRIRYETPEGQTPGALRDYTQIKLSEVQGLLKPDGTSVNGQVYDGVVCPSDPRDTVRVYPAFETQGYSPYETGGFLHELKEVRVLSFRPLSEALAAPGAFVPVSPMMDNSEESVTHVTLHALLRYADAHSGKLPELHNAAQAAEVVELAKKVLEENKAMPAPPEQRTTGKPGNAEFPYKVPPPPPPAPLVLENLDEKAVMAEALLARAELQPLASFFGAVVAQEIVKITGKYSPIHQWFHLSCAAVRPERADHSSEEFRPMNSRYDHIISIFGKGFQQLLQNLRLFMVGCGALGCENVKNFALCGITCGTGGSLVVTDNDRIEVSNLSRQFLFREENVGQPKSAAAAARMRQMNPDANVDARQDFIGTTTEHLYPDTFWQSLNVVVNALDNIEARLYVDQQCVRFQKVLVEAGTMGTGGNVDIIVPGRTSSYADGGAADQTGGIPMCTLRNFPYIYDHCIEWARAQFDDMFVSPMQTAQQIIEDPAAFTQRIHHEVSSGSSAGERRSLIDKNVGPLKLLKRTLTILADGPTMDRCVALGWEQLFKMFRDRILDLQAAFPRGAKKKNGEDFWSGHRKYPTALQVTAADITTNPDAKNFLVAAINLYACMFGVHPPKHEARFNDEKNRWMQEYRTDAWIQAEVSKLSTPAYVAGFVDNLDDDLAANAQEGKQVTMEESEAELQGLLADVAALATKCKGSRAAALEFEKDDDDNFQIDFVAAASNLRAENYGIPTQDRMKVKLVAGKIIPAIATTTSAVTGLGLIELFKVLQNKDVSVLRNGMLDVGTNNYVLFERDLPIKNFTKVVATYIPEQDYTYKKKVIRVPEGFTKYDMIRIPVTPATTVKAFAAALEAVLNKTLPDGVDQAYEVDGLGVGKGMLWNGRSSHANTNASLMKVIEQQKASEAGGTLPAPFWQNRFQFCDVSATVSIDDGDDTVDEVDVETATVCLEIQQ
Nature of the experiment: Leishmania donovani Ubiquitin Activating Enzyme (LdE1). In kind it is functional. The settings on record: 30 µM.

Experiment [3] addresses AMP-activated protein kinase, AMPK (Homo sapiens) (UniProt P54646+O43741+P54619+Q9UGJ0+Q9Y478+Q13131+Q9UGI9). Nature of the experiment: AMP-dependent Kinase enzyme assay. An in vitro enzyme assay that detects ADP turnover that is directly proportional to AMPK activity. This uses naive AMPK that is activated during the assay with MK-8722. It counts as functional. The note with it: 30 µM.

Experiment [4] concerns the target Sialic acid-binding Ig-like lectin 9 (Homo sapiens) (UniProt Q9Y336). The experiment in a line: Hs-Siglec9 ALPHAscreen SOP 20170721. The note with it: 10 µM. (In Alpha technology, singlet oxygen from a donor bead excites a nearby acceptor bead.)
In another experiment the test system is Trypanosoma cruzi. The experiment in a line: Trypanosoma cruzi phosphomannomutase and mannose-1-phosphate guanylyltransferase assay. It counts as functional. The note with it: 10 µM.
Experiment [5] has as its target T2, Arginase-2, mitochondrial (Homo sapiens) (UniProt P78540).
T2 sequence (whole entry): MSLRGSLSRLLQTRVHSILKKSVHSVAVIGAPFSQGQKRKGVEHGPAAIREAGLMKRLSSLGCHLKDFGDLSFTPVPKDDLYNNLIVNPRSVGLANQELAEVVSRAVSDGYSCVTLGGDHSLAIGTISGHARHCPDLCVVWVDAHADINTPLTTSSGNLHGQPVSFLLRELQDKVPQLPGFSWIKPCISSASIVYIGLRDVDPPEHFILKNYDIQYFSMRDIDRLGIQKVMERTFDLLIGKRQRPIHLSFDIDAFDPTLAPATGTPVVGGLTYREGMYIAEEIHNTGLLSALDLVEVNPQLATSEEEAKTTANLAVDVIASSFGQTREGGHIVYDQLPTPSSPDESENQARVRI
Nature of the experiment: in vitro enzyme assay to detect the production of urea directly proportional to the activity of Arginase II. Also: in the data most compounds retested in dose-response had high values. In kind it is functional. The note with it: 33.3 µM.

The target of experiment [6] is T3, Proteasome subunit beta (Trypanosoma cruzi) (UniProt O96673).
T3 sequence (whole entry): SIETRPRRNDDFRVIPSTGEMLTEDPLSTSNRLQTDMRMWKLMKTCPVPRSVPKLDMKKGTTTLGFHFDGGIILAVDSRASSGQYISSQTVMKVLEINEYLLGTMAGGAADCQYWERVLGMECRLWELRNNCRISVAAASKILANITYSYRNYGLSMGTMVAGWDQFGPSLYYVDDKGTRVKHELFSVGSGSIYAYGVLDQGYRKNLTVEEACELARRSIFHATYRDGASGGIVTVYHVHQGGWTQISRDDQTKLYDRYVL
The experiment in a line: Trypanosoma cruzi proteasome chymotrypsin-like activity (TcProtChymo) assay. Also: in the data most compounds retested in dose-response had high values. The settings on record: 9.37 µM. It counts as functional.

The species entered for another experiment is Homo sapiens. The experiment in a line: To identify inhibition of the IFN signalling (Jak-Stat) pathway via expression of an eGFP reporter gene under the control of an IFN-stimulated response element (ISRE) containing MxA promoter. In kind it is functional. The note with it: 30 µM.
In experiment [7] the target is T4, Tyrosyl-tRNA synthetase, putative (Trypanosoma cruzi (strain CL Brener)) (UniProt Q4DSP6).
T4 sequence (whole entry): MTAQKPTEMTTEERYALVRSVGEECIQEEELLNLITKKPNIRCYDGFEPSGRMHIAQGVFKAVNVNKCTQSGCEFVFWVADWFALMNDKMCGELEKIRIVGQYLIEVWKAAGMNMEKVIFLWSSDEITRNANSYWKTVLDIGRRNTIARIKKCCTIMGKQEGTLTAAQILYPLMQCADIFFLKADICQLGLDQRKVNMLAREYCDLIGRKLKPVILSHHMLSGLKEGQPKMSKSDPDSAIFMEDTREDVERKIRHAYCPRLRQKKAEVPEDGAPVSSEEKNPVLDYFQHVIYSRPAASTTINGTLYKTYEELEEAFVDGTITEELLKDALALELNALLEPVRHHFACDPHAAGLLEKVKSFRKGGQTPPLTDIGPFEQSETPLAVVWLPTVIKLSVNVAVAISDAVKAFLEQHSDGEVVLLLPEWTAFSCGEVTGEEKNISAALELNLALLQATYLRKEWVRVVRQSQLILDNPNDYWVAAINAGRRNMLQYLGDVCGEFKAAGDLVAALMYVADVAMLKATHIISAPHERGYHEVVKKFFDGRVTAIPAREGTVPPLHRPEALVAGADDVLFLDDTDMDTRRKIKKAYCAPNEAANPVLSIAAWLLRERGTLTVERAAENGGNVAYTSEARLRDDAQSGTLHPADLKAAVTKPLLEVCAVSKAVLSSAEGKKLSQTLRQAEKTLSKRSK
The experiment in a line: Trypanosoma cruzi tyrosyl tRNA synthetase (TcYRS) _High Tyrosine SOP. Also: in the data most compounds retested in dose-response had high values. In kind it is functional. The note with it: 30 µM.

Experiment [8] has as its target T4, Tyrosyl-tRNA synthetase, putative (Trypanosoma cruzi (strain CL Brener)). The experiment in a line: Trypanosoma cruzi tyrosyl tRNA synthetase (TcYRS) SOP. The note with it: 30 µM. It counts as functional.
Experiment [9] addresses Chromo domain-containing protein 1 (Saccharomyces cerevisiae (strain ATCC 204508 / S288c) (Baker's yeast)) (UniProt P32657). The experiment in a line: ScCHD-1 Enzyme Inhibition Assay. Also: in the data most compounds retested in dose-response had high values. It counts as functional. The note with it: 30 µM.

For some of these results: Results with a measured potency or affinity are listed apart.

Protein translocase subunit SecA (Escherichia coli (strain K12)), sequence (P10408 whole entry): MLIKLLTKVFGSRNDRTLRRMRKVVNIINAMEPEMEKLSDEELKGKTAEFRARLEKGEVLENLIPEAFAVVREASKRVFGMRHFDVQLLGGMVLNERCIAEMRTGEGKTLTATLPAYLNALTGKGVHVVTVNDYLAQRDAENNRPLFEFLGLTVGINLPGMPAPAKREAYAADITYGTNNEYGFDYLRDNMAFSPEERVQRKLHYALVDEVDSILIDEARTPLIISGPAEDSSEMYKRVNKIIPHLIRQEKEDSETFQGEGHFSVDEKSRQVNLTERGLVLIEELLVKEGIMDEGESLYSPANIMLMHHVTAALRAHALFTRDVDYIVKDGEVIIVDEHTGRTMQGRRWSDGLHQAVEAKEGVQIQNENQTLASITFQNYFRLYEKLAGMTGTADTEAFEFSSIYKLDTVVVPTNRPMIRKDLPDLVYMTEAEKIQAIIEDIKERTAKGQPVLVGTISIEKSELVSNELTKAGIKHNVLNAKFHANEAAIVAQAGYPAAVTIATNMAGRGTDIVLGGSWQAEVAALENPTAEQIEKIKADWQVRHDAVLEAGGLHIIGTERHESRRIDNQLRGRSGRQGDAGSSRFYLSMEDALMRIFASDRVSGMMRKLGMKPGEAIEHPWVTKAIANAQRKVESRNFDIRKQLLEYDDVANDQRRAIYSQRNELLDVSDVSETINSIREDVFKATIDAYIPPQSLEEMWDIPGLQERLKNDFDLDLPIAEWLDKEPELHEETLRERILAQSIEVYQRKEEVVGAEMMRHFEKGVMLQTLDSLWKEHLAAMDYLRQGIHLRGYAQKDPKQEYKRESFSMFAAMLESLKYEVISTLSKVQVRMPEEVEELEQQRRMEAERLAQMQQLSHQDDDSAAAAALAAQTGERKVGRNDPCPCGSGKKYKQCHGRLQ
Sialic acid-binding Ig-like lectin 9 (Homo sapiens), sequence (Q9Y336 whole entry): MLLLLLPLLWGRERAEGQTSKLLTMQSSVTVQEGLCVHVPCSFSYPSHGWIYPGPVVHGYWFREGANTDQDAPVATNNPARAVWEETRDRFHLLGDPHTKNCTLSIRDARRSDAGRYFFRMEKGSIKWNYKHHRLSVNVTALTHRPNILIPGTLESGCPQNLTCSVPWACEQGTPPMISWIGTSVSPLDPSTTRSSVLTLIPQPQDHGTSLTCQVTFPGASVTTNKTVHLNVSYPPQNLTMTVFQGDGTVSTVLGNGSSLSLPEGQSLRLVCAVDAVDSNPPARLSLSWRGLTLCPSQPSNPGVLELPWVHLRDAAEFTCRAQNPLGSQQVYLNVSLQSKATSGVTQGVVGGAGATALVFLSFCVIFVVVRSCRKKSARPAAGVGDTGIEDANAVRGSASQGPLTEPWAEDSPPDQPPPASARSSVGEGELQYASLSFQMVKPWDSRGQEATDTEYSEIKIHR
Chromo domain-containing protein 1 (Saccharomyces cerevisiae (strain ATCC 204508 / S288c) (Baker's yeast)), sequence (P32657 whole entry, the tested form may be a part): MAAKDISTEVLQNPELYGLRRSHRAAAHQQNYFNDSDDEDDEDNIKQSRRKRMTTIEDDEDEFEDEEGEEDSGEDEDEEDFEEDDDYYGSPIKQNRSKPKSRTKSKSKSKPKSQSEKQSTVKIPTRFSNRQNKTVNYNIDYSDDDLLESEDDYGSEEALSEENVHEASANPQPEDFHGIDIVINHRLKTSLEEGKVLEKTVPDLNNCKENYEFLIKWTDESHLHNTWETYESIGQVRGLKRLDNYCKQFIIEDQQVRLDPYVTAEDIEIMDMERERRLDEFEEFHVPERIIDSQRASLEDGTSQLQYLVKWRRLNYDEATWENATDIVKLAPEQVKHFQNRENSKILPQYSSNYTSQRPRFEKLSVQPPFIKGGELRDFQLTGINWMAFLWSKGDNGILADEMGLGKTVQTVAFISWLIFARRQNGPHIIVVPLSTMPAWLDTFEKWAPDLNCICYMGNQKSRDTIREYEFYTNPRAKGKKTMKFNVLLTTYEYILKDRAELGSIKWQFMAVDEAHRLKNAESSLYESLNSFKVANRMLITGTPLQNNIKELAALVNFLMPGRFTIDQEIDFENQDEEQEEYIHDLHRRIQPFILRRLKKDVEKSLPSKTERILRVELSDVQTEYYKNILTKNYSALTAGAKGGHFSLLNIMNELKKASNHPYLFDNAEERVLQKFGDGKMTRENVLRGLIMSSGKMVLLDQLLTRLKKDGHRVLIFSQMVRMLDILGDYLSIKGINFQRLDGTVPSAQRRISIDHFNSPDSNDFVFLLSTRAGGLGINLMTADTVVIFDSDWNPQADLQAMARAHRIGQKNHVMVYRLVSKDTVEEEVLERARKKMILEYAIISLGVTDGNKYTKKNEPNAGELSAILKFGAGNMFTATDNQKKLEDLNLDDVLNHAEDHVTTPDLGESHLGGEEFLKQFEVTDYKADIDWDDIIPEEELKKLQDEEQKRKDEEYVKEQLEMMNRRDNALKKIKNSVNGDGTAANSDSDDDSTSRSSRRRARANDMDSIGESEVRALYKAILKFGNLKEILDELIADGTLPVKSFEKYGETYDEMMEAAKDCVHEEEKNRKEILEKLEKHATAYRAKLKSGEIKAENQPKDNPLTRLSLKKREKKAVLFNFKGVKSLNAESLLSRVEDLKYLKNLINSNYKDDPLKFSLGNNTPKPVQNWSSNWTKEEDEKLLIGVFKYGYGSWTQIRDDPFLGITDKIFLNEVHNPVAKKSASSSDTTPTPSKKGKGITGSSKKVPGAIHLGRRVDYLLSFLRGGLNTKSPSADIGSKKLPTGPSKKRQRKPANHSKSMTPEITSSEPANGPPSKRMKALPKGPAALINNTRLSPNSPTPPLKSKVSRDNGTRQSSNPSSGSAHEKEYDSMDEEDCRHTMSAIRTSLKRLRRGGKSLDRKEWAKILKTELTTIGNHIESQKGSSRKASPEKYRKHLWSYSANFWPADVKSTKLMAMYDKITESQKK

With `c1ccc2oc(N3CCCCC3Cn3cncn3)nc2c1` (stereo not drawn), the Percent Effect in experiment [1] was -9.23%; in experiment [2], 18.9%; in experiment [3], -13.5%; in experiment [4] it was 28.6%; with Trypanosoma cruzi, 11.4%; in experiment [5], -2.4%. For the same compound, the Percent Effect is 2.69% in experiment [6]; 1.84% in the experiment listed under Homo sapiens; 7.92% in [7]; 25.6% in experiment [8]; -5.86% in [9].

Take `CN(Cc1nccn1CC(F)(F)F)C(=O)c1ccc(F)cc1F`: the Percent Effect was -4.89% in experiment [1]; 5.26% in experiment [2]; 5.36% in experiment [3]; 6.23% in experiment [4]; -5.16% in the experiment with Trypanosoma cruzi; -5.92% in experiment [5]. Further, the Percent Effect in experiment [6] is 12.8%; in the experiment listed under Homo sapiens, -12.9%; in experiment [7] it was 6.38%; in experiment [8] it was 7.79%; in experiment [9], 3.79%.

Regarding `Cc1cc(C)c(CNC(=O)N2CCN(c3cnccn3)CC2)c(=O)[nH]1`, the Percent Effect is -7.87% in experiment [1]; 18.4% in experiment [2]; -1.35% in experiment [3]; 2.54% in [4]; 6.96% in the experiment on Trypanosoma cruzi; -1.53% in experiment [5]. Also, the Percent Effect was 12.2% in experiment [6]; 11.3% in the experiment listed under Homo sapiens; 3.43% in experiment [7]; 9.76% in experiment [8]; -9.64% in experiment [9].

For `CC(C(=O)NCc1ccnc(N2CCCC2)c1)n1cncn1` (stereo not drawn), the Percent Effect in experiment [1] was -3.9%; in experiment [2], 15.8%; in [3], -4.58%; in experiment [4], -5.93%; with Trypanosoma cruzi, -5.45%; in experiment [5] it was 3.45%. In addition, the Percent Effect in experiment [6] is 7.18%; in the experiment listed under Homo sapiens, 26.8%; in experiment [7] it was 3.43%; in experiment [8], 0%; in experiment [9] it was -11.3%.

On to `O=C1c2cnc(N3CCOCC3)nc2CN1c1ccc2c(c1)OCO2`, for which the Percent Effect in experiment [1] is -4.88%; in experiment [2], 7.79%; in [3] it was 1.53%; in experiment [4], 6.09%; in the experiment with Trypanosoma cruzi, 2.26%; in experiment [5], -5.52%. Further, the Percent Effect was 14.5% in experiment [6]; -11.1% in the experiment filed under Homo sapiens; 9.68% in experiment [7]; 21% in experiment [8]; 0.201% in [9].

In the case of `CC(C)N1CCn2c(nc3cc(C(N)=O)ccc32)C1`, the Percent Effect in experiment [1] was -8.72%; in experiment [2], 12%; in experiment [3] it was -4.63%; in experiment [4], 7.53%; in the experiment on Trypanosoma cruzi it was 0.393%; in experiment [5], -8.63%. The Percent Effect in experiment [6] is 8.87%; in the experiment filed under Homo sapiens, 2.55%; in experiment [7] it was 2.12%; in experiment [8], 12.8%; in [9], -11.8%.

`Cn1ccnc1-c1cccc(NC(=O)NCCN2CCOCC2)c1`: the Percent Effect in experiment [1] was -4.99%; in [2], 15.3%; in [3] it was -5.8%; in experiment [4], 16.5%; in the experiment on Trypanosoma cruzi, 4.57%; in [5], 16.3%. Further, the Percent Effect in experiment [6] is 10.9%; in the experiment listed under Homo sapiens it was 9.44%; in experiment [7] it was 5.26%; in experiment [8] it was 10.3%; in [9], -4.33%.

For `Cn1cccc1C(=O)N1CCc2ncc(Cn3cccn3)n2CC1`, the Percent Effect was -5.21% in experiment [1]; 10.7% in [2]; -0.846% in experiment [3]; -1.04% in experiment [4]; 2.32% in the experiment with Trypanosoma cruzi; -43.2% in [5]. Moreover, the Percent Effect is 0.513% in experiment [6]; -2.01% in the experiment filed under Homo sapiens; 2.08% in experiment [7]; 2.5% in experiment [8]; -3.31% in experiment [9].
